Only a selection was taken, and hits are over-represented in it overall.
TbREL1 inh – TbREL1 inhibition, primary screen; AID 1117264; inhibition, % at 9.66 µM; P86926; TbREL1 RNA ligation, FRET fluorescence; 89,000 tested, 0.49% active;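 active = inhibition above the mean inhibition across all screened compounds plus 3 SD, cut at about 11% in these data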;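 note: 0% = plate median of test wells and 100% = NSC42067 control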
Target sequence (P86926 whole entry, looked up): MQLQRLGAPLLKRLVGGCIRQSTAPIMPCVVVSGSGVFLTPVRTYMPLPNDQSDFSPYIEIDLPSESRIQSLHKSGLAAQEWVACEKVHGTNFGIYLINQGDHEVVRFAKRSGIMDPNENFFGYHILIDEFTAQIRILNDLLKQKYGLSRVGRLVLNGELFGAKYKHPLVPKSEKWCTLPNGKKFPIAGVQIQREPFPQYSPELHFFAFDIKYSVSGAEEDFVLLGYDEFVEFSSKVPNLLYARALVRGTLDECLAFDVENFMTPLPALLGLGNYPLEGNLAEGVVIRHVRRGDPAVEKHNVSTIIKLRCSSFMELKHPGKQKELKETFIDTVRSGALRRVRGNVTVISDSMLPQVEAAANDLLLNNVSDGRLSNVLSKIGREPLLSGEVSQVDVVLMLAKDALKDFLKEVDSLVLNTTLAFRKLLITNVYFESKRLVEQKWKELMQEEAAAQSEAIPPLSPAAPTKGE
TbREL1 conf – TbREL1 inhibition, confirmation; shares compounds with TbREL1 inh; TbREL1 RNA ligation, FRET fluorescence; inhibition, % at 9.66 µM; 390 tested, 37% active; AID 1117282;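 active = mean inhibition across replicates above a set limit taken from the earlier primary screen, cut at about 11% in these data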;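 note: 0% = REL1 with substrate and DMSO and 100% = REL1 plus control inhibitor NSC42067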
* hit, by the source's call.

SMILES	TbREL1 inh	others
CC(=O)Nc1ccc(S(=O)(=O)NCC(=O)N2CCN(S(=O)(=O)c3cccs3)CC2)cc1	0
CCC(C)NS(=O)(=O)c1ccc(F)c(C(=O)Nc2c(F)cc(F)cc2Br)c1 (centres undefined)	19*	TbREL1 conf=2
Cc1ccc(NC(=O)Cn2nnc(-c3ccccc3F)n2)cc1C	7
Cc1ccc(OCCN2CCN(C)CC2)c([N+](=O)[O-])c1	12*	TbREL1 conf=6
O=C(Nc1ccc2c(c1)OCO2)NC1CCCCN(Cc2cccc(Cl)c2)C1=O (centres undefined)	6
Cc1ccc(-n2nnnc2SCC(=O)c2c(N)n(C3CC3)c(=O)[nH]c2=O)cc1	1
CCC[C@H]1[C@@H](NC(=O)C2CCCCC2)CC[C@@]23CCCN2C(=O)CCC[C@@H]13	36*	TbREL1 conf=0
COc1ccc(-c2nnc(SCC(=O)Nc3ccc4cn[nH]c4c3)n2Cc2ccco2)cc1	3
O=C(Nc1nc2c(s1)CCCC2)c1ccc(S(=O)(=O)N2CCCc3ccccc32)cc1	6
CCOC(=O)C1(C)CCCN1C(=O)c1ccc(C(F)(F)F)nc1C (centres undefined)	4
Cc1cc(C)cc(N(CC(=O)NC2CCC(C)CC2)S(=O)(=O)c2ccccc2)c1 (centres undefined)	2
CC(=O)Nc1ccc(NC(=O)CSc2nc(N)c(NC(=O)c3ccco3)c(=O)[nH]2)cc1	-1
O=C(C1CCC1)n1ccc2ccc(-c3ccc4ccn(Cc5ccccc5)c4c3)cc21	6
Oc1ccc(Nc2ccccc2F)c2cccnc12	17*	TbREL1 conf=-9
CCC(=O)N(c1ccccc1)C1CCN(C(=O)C(Cc2ccccc2)NC(C)=O)CC1 (centres undefined)	2
CCCCNC(=O)C[C@H]1C[C@@]2(C(=O)OCC)CCCC3=C2N(CCC3)C1=O	-4
COCCCNCCCCOc1ccc(C)cc1[N+](=O)[O-]	3
O=C(NC1CCCC1)C1CCN(S(=O)(=O)c2cccc3cccnc23)CC1	-1
C#CCOCCOCCOCCNc1nc(N2CCOCC2)nc(N2CCN(C(=O)CCCCCCCCCCNC(=O)[C@H](CO)n3cc(CCCSC)nn3)CC2)n1	-3
CCOc1ccc(OCCC(=O)N(CCOC)c2c(N)n(Cc3ccccc3)c(=O)[nH]c2=O)cc1	0
CCOC(=O)C1=C(C)N(C)C(=O)NC1c1cccc([N+](=O)[O-])c1 (centres undefined)	-1
CCN(CC)c1nc(C)nc2c1nnn2Cc1ccccc1	-2
CN(C)CCNc1ncnc2ccccc12	1
CN(Cc1ccccc1)C(=O)OCc1cn(Cc2cccc(Cl)c2)nn1	6
O=C(N/N=C/c1ccc(OC(=O)c2ccccc2Cl)cc1)c1cc(O)cc(O)c1	12*	TbREL1 conf=19*
SMILES	TbREL1 inh	others
O=C(NCc1cc(C(F)(F)F)ccc1Cl)c1cccc2c1C(=O)c1ccc(N3CCCCC3)cc1S2(=O)=O	41*	TbREL1 conf=4
COc1ccc(-c2cn3nc(C)c(C)nc3n2)cc1OC	2
CCOc1ccc(C(=O)O)cc1OC	-1
CCCCCCC(=O)NC1CCCCN(Cc2ccc(Cl)cc2)C1=O (centres undefined)	-2
COc1ccc(Cl)cc1NC(=S)N1CCN(c2ncccn2)CC1	-1
N#Cc1cnc(SCC(=O)c2ccccc2)nc1N	-2
CCCCCCCN1C=CC(=O)CC1	-4
CCOC(=O)[C@@]12CCCC=C1N(CCc1ccc(Cl)cc1)C(=O)[C@H]2CC(=O)N1CCCCC1	-5
Cn1c(Cn2c(=O)sc3ccccc32)nnc1SCC(=O)N1CCCCCC1	-2
O=C(O)c1ccccc1-c1noc(-c2ccccc2F)n1	13*	TbREL1 conf=4
O=C(CSc1nnc(COc2ccc(Cl)cc2)n1Cc1ccco1)Nc1ccc(OCc2ccccc2)cc1	5
CCC(C(=O)O)N1C(=O)/C(=C/c2cccn2C)SC1=S (centres undefined)	1
O=C(CSc1nnc(-c2ccco2)c(-c2ccco2)n1)Nc1ccccc1	24*	TbREL1 conf=8
COC(=O)C1=C(C)N(Cc2ccccc2)C(=NCc2ccccc2)N[C@H]1c1ccccc1	5
CC[C@@H](C)[C@@H]1CN([C@@H](C)CN2CCC[C@H]2CN2C(N)=NC[C@@H]2Cc2ccccc2)C(=N)N1CCCC1CCCC1	3
CC(C)(C)c1ccc(C(=O)Nc2ccc(Cl)cc2)cc1	2
CC(C)(C)c1ccc(C(=O)Nc2cc(Cl)c(Cl)cc2C(=O)O)cc1	-2
C=CCn1c(CCNC(=O)c2ccccc2F)nnc1SCC(=O)Nc1nc(C)cs1	-1
Cc1cnc(NC(=O)c2ccco2)s1	6
COC(=O)CCC[C@H]1CC2(C[C@H](CCCO[Si](C)(C)C(C)(C)C)N1C(=O)OC(C)(C)C)OCCO2	-1
COc1cccc(C(=O)NCCCNC(=O)c2ccco2)c1	5
COc1cc(NC(=O)c2ccccc2)c(C)cc1NC(=O)CSc1nnc(-c2ccco2)n1Cc1ccco1	3
O=C(CCNc1ccc(Cl)cc1)c1cccs1	-3
Cc1ccc(N(C(=O)Cc2c[nH]c3ccccc23)C(C(=O)NC2CCCCC2)c2ccco2)cc1 (centres undefined)	11*	TbREL1 conf=-2
COc1ccc(OC)c(-c2cc(C(=O)N3CCOCC3)no2)c1	100*	TbREL1 conf=1
